The values below come from PubChem BioAssay AID743421 (Vanderbilt Specialized Chemistry Center, 2014).

The experiment addresses Metabotropic glutamate receptor 6 (Homo sapiens) (UniProt O15303). The experiment can be described thus: mGlu6 agonist response modulation at 10 µM, profiling panel, selectivity assay for mGlu8/mGlu7 PAM project, cell-based, GIRK thallium flux, agonist curve fold shift (AID 743421). Particulars: mGlu6/GIRK cells, thallium flux (Fluo Zn), agonist CRC fold shift, stronger effect = higher value.

Chain of Metabotropic glutamate receptor 6 (Homo sapiens) (O15303 whole entry, looked up): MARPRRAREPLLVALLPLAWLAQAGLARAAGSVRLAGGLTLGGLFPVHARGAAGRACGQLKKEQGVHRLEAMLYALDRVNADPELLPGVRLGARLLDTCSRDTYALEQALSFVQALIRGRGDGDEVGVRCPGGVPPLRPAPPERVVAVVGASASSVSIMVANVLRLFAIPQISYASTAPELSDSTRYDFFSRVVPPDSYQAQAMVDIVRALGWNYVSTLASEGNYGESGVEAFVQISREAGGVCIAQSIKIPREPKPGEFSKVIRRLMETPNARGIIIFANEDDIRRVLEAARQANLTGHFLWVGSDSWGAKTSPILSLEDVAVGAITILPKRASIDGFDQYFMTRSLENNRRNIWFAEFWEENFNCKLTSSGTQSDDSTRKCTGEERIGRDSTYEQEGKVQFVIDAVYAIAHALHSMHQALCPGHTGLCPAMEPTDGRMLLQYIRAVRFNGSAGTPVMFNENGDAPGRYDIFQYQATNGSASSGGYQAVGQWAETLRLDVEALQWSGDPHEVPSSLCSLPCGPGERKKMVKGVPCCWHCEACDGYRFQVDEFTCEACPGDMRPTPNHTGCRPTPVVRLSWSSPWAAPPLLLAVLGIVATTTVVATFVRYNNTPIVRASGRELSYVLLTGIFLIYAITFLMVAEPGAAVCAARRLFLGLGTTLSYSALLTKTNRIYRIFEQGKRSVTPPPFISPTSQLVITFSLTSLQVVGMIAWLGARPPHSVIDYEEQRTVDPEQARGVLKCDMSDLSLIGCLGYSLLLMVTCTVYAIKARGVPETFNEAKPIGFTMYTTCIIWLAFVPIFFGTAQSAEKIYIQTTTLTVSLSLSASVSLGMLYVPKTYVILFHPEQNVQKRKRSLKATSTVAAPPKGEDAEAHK

Turning to `COC(=O)c1ccc(-n2c(C)cc(C(=O)CSc3ccc(NC(C)=O)cc3)c2C)cc1`, the fold shift was 2.59.
